rRNA inh HTS – inhibits bacterial ribosomal RNA function over humanized ribosomes | E. coli WT GFP vs humanized-ribosome RFP mutants, fluorescence, 24 h; hits give low values; DMSO median 0, no signal -100 | GFP signal change (wild-type ribosome), % (test concentration not listed) | 1.6% of 350,000 active | AID 720706;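 active means significant combined selectivity score with lowered wild-type GFP, culture density cut under 30%, mutant RFP and density less affected; inactive means any of these conditions unmet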
esBAF inh – blocks esBAF chromatin remodeling in mouse ES cells. reporter increase, % at 12.5 µM. AID 602393. 2% of 350,000 active. Bmi1-luciferase knock-in reporter, 24 h; 100% = twice the neutral-well signal; in the data active means activation above about 40%;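 further: 0% = median of the plate's neutral control wells and 100% = double that signal; a rise in the Bmi1 reporter signal indicates esBAF inhibition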
MITF act – increases MITF-driven TRPM1 promoter luciferase signal; activation, % at 12.5 µM; AID 588334; 0.75% of 300,000 active; SK-MEL-5 TRPM1-promoter luciferase, 24 h; % of positive control, neutral wells = 0;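 active means mean activation of at least 80% with every replicate also reaching 80%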;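 further: 0% = neutral control wells and 100% = parthenolide positive control wells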
Wnt act – activators of Wnt/beta-catenin signaling. Wnt/beta-catenin reporter cell assay, activator, plate reader. activation, % at 9.35 µM. 1.2% of 300,000 active; in the data active means activation above about 30%, passing the limit was not always enough;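 further: 0% = neutral control wells and 100% = positive control wells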
MLL AF4-AF9 inh – MLL-AF4/AF9 protein interaction inhibition. P42568. AlphaScreen, biotin-AF4 peptide binding to FLAG-AF9. 0.47% of 350,000 active. AID 651704. inhibition, % at 10 µM;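 active means every replicate reaching a set inhibition limit, whatever the replicate mean, cut at about 25% in these data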;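 further: 0% = plate neutral control median and 100% = total signal loss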
Target sequence (P42568 whole entry, looked up): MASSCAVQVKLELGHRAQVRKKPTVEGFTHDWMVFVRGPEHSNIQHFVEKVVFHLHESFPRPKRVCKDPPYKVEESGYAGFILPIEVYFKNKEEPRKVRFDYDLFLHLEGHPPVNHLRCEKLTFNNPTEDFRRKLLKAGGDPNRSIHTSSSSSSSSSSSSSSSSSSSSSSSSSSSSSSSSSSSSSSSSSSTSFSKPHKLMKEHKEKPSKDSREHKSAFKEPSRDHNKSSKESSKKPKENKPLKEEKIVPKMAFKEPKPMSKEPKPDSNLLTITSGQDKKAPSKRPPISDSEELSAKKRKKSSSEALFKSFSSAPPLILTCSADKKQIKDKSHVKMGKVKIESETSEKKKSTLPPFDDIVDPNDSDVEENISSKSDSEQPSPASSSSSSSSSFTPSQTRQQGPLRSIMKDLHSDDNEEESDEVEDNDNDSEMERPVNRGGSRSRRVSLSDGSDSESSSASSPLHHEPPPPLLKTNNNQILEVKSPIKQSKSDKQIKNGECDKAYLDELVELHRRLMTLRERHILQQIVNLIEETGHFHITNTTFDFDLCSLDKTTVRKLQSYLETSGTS
* = called active by the depositor; ? = inconclusive; / = not tested or not shown. Hits are enriched below; roughly 3.7% of the tested compounds scored in any of these assays.

SMILES | rRNA inh HTS | esBAF inh | MITF act | Wnt act | MLL AF4-AF9 inh
C/C(=N\NC(=O)c1ccccc1)c1ccccc1Br | 6.8 | / | 41.5 | ? | 2.8
Cc1ccc(S(=O)(=O)N(C)C[C@H]2Oc3ccc(NS(=O)(=O)c4ccc(Cl)cc4)cc3C(=O)N([C@H](C)CO)C[C@H]2C)cc1 | -5.5 | -3.7 | / | / | 1.2
O=C(COc1ccccc1Cl)N1CCc2ccccc2C1 | -4.6 | 31.5 | / | 2.5 | -10.3
Cc1ccc(-c2nnc(Nc3ccc(OCC(N)=O)cc3)c3ccccc23)cc1S(N)(=O)=O | -13.3 | -2.0 | 0.7 | 3.9 | 0.2
CCCCN(C(=O)CCn1c(=O)oc2ccccc21)c1ccccc1 | -26.9* | -4.4 | 11.1 | -3.1 | -11.6
Cc1nn(-c2ccccc2)c2sc(C(=O)NC3CC3)cc12 | / | 47.4* | / | / | /
c1nc(CCO[C@H]2CCCCO2)cc2cc3c(cc12)OCO3 | -4.9 | -49.8 | 1.8 | 1.2 | -1.1
Nc1cccc(Nc2ncnc3ccccc23)c1 | 1.7 | -1.2 | 7.9 | -0.5 | 1.2
COc1cc(OC)cc(C(=O)NNC(=O)CCc2ccccc2)c1 | 8.1 | / | -0.9 | 0.9 | 10.4
CC(C)c1ccc(Nc2ncc3c(n2)CCN(C(=O)Nc2ccc(F)c(Cl)c2)C3)cc1 | -22.3 | 56.3* | / | -1.9 | 0.8
COC(=O)C1CCN(C(=O)c2ccc3nccnc3c2)CC1 | 17.6 | -4.5 | -1.3 | 0.0 | -1.7
CNC[C@@H]1Oc2c(NS(=O)(=O)c3ccccc3)cccc2C(=O)N([C@H](C)CO)C[C@@H]1C | -0.7 | 2.0 | / | / | -1.3
CCc1ccccc1NC(=O)c1cccc(NC(=O)/C=C/c2ccco2)c1 | / | / | 2.2 | 109.6* | /
O=C(Nc1cccc(F)c1)Nc1ccnn1C1CCN(C(=O)c2cscn2)CC1 | 16.1 | 19.9 | 19.4 | 4.2 | -4.1
CCOC(=O)c1cc(-c2ccccc2)nn1Cc1cc(CC)no1 | 0.0 | 61.2* | 73.0 | 14.6 | -9.0
O=C(/C=C/c1ccco1)Nc1ccc2c(c1)OCO2 | -1.2 | / | 92.3* | 32.6* | 0.6
CCOC(=O)C(c1nc2ccccc2[nH]1)n1c(-c2ccccn2)nc2ccccc21 (stereo not drawn) | 3.3 | 49.4* | / | 1.3 | 3.1
O=C(CC1C(=O)NCCN1C(=O)Nc1ccccc1)Nc1cc(Cl)ccc1Cl (stereo not drawn) | -25.4* | / | / | -2.4 | 6.0
Nc1ncnc2c1ncn2[C@@H]1O[C@H](C(=O)Nc2cc(C(F)(F)F)cc(C(F)(F)F)c2)[C@@H](O)[C@H]1O | -49.7 | 8.3 | / | -2.5 | 2.7
COc1ccc(C2=Nc3ccccc3NC(=O)C2N(C(=O)c2ccnc3ccccc23)c2ccccc2)cc1 (stereo not drawn) | -20.9* | 5.5 | / | 3.0 | 2.8
O=C1c2ccccc2C(=O)N1C1C=CC=CC=C1 | 13.9 | 1.7 | / | -0.9 | 1.8
O=C(Nc1ccccn1)c1ccc(S(=O)(=O)N2CCCCC2)cc1 | -2.7 | 39.6 | 91.2* | 23.2 | -0.6
Cc1ccc(C(=O)c2oc3ccc(Cl)cc3c2NC(=O)CN2CCN(C)CC2)cc1 | -39.6 | -23.3 | -5.3 | 3.5 | 31.2*
COc1ccc(C(=O)Nc2cc(C)on2)c(OC)c1 | -6.0 | 13.6 | 114.7* | 12.6 | 2.1
CCCn1c2ccccc2c2cnn(CC(=O)NC3CCCC(C)C3C)c(=O)c21 (stereo not drawn) | 4.5 | 1.0 | -23.9 | -1.8 | -6.0
SMILES | rRNA inh HTS | esBAF inh | MITF act | Wnt act | MLL AF4-AF9 inh
CCn1cc(/C=C(\NC(=O)c2ccccc2F)C(=O)NCCN2CCOCC2)c2ccccc21 | 9.0 | -1.6 | -5.6 | -1.1 | 6.5
Cc1ccc(C(=O)Nc2cccc(Oc3ccccc3)c2)o1 | / | 68.5* | 89.7* | / | /
CC(=O)Nc1ccc2c(c1)C(=Nc1ccc(C)cc1)c1ccccc1-2 | -22.1* | 27.5 | 31.9 | 2.2 | -1.7
O=C(Nc1ccccc1)N(O)c1ccc(Cl)cc1 | / | 68.4* | 31.6 | / | /
O=c1cc(-c2ccc(O)cc2)oc2ccccc12 | / | 57.9* | / | 3.0 | -1.4
Cc1n[nH]c(C)c1S(=O)(=O)N1CCC(C(=O)N2CCn3c2nc2ccccc23)CC1 | -22.9* | -6.1 | 11.3 | -3.2 | 10.6
C/C(=N\NC(=O)c1ccc(Br)cc1)c1ccccc1 | / | 46.6* | 53.5 | / | /
CCCCCCCCN1N=N[C@H]2[C@H]1[C@@H]1C[C@H]2N(C(=O)OC(C)(C)C)O1 | -31.9* | 1.7 | -4.9 | -1.6 | -0.8
